In the library only some 3.4% were active in any assay of this set; here they are far more common.
LGR2 antag – inhibitors of bursicon-induced LGR2 CRE-luciferase signal, primary screen, cell-based, HEK293, CRE-luciferase reporter, bursicon stimulation; bursicon-stimulated, 4 h; Drosophila bursicon receptor LGR2 (rickets); 380,000 tested, 0.35% active; inhibition, % at 9.99 µM;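 active means drop in luminescence signal, shown as inhibition above about 50% in the replicate tests, limit read from the data, passing the limit was not always enough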;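 further: agonist challenge used bursicon conditioned medium at about half maximal strength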
rRNA inh HTS – reduced GFP signal of wild-type E. coli, primary screen, bacterial rRNA inhibitor project, GFP/RFP fluorescence, OD600, single point; E. coli WT GFP vs humanized-ribosome RFP mutants, 24 h; hits give low values; DMSO median 0, no signal -100; GFP signal change (wild-type ribosome), % (test concentration not listed); 350,000 tested, 1.6% active; AID 720706, 2013;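 active means significant combined selectivity score with lowered wild-type GFP, culture density cut under 30%, mutant RFP and density less affected; inactive means any of these conditions unmet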
SIRT5 block – SIRT5 desuccinylase inhibitors, primary screen, biochemical, fluorescence imaging, single point, set 5; Purified SirT5, succinyl-peptide AMC, trypsin-coupled fluorescence; AID 652115, 2013; NAD-dependent protein deacylase sirtuin-5, mitochondrial (Homo sapiens), Q9NXA8; inhibition, % at 15 µM; 330,000 tested, 1.1% active; in the data active means inhibition above about 15%
Target sequence (Q9NXA8 whole entry, looked up): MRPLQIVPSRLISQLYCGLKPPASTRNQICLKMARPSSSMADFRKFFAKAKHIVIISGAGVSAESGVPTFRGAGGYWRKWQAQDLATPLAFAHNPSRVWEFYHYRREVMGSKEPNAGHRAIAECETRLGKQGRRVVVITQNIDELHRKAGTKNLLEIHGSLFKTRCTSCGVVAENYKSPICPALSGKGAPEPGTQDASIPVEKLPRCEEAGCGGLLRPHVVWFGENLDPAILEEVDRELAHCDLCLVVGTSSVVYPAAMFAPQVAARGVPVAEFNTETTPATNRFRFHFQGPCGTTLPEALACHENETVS
PAX8 inh HTS – inhibitors of PAX8-driven TPO luciferase reporter, primary screen, RMG-I cells, single concentration | 360,000 tested, 1.2% active | inhibition, % at 12.6 µM | AID 652154, 2013 | SteadyGlo, 24 h;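 active means mean replicate inhibition at least 60% with every replicate also reaching 60%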;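 further: luciferase light reporting Pax8 driven TPO promoter activity; plate controls were median of neutral control wells for no effect and mitoxantrone controls for full effect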
EWS-Fli block – EWS/Fli-driven NR0B1 reporter inhibitors, primary screen, A673 cells, NR0B1 luciferase, luminescence, MLPCN library; viability-normalised; inhibition, % at 12.6 µM; 350,000 tested, 0.67% active; AID 651661, 2012;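 active means mean inhibition of at least 50% after viability correction, with every replicate also passing that limit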;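 further: firefly luciferase signal divided by Alamar Blue viability fluorescence both relative to DMSO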
PGC1a acetyl inh – inhibitors of PGC1a acetylation signal, primary screen, cell-based, U2OS, AlphaScreen, inhibitor mode; 350,000 tested, 0.17% active; inhibition, % at 15.6 µM; AlphaScreen anti-acetyl-lysine; with virally co-expressed GCN5 acetyltransferase;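 active means every replicate shows inhibition of at least 40%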;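 further: 0% = neutral control wells and 100% = positive control wells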
Active calls of the source: *; ! = not confirmed by another sample.

Results for O=C1c2cccc3c2N(CCC3)C(=O)C1(F)c1ccccc1 (stereo not given) ?
rRNA inh HTS: -17*; SIRT5 block: 1; PAX8 inh HTS: 13; EWS-Fli block: 0; PGC1a acetyl inh: 1

What do the screens show for `CN(C)C(=O)C[C@H]1C=C[C@H](NC(=O)NC2CCCCC2)[C@H](CO)O1`?
LGR2 antag: 20; rRNA inh HTS: 0; SIRT5 block: -1; PAX8 inh HTS: 1; EWS-Fli block: 5; PGC1a acetyl inh: 1

What do the screens show for `C=CCn1c(COc2ccccc2)nc2ccccc21`?
LGR2 antag: -12; rRNA inh HTS: -27*; PAX8 inh HTS: -55; EWS-Fli block: -28

How did Cc1c(NC(=O)c2cccc(NC(=O)COc3ccccc3)c2)c(=O)n(-c2ccccc2)n1C do in these assays?
LGR2 antag: 5; rRNA inh HTS: 0; SIRT5 block: 1; PAX8 inh HTS: -1; EWS-Fli block: -10; PGC1a acetyl inh: 5

How did CO[C@H]1CN(C)C(=O)c2cc(NC(=O)C3CC3)ccc2OC[C@H](C)N(C(C)=O)C[C@@H]1C do in these assays?
LGR2 antag: 11; rRNA inh HTS: 1; SIRT5 block: -3; PAX8 inh HTS: 4; EWS-Fli block: -3; PGC1a acetyl inh: -10

Results for CCCC#Cc1ccc2c(c1)O[C@H](CN(C)S(=O)(=O)c1cccc(F)c1)[C@@H](C)CN([C@@H](C)CO)S2(=O)=O ?
LGR2 antag: -9; rRNA inh HTS: -1; SIRT5 block: -1; EWS-Fli block: 19; PGC1a acetyl inh: -17

How did COC(=O)c1sc(NC(=O)c2ccncc2)nc1C do in these assays?
LGR2 antag: 1; rRNA inh HTS: -1; SIRT5 block: 5; PAX8 inh HTS: -4; EWS-Fli block: -5; PGC1a acetyl inh: 8

What do the screens show for `Cc1cc(/C=N/n2cnnc2)c(C)n1-c1ccc(OCc2ccc(Cl)cc2)cc1`?
LGR2 antag: 8; PGC1a acetyl inh: -7

What do the screens show for `COc1ccccc1CN1[C@H](CO)[C@H](c2ccccc2)C12CN(C(C)=O)C2`?
LGR2 antag: -23; rRNA inh HTS: 0; SIRT5 block: 17*; PAX8 inh HTS: 0; EWS-Fli block: 0; PGC1a acetyl inh: 9

How did O=C(c1ccccn1)N1CC(=O)N2[C@H](CO)[C@H](c3ccc(C#Cc4ccccc4)cc3)[C@@H]2C1 do in these assays?
LGR2 antag: 5; rRNA inh HTS: 5; SIRT5 block: 2; EWS-Fli block: 13; PGC1a acetyl inh: -4

What do the screens show for `CC1=C(/C=C/C(C)=C/C=C/C(C)=C/CO)C(C)(C)CCC1`?
rRNA inh HTS: -1; SIRT5 block: 26*; EWS-Fli block: -4; PGC1a acetyl inh: -4

Results for O=C(NCCC1CCCCN1S(=O)(=O)c1ccc(F)cc1)C(=O)NCc1ccncc1 (stereo not given) ?
LGR2 antag: 1; rRNA inh HTS: 4; SIRT5 block: 13; PAX8 inh HTS: 69*; EWS-Fli block: 8; PGC1a acetyl inh: 10

How did CSc1nsc(SC)c1NC(=O)Nc1ccccc1C do in these assays?
LGR2 antag: -14; rRNA inh HTS: 25; SIRT5 block: -5; PAX8 inh HTS: 15; EWS-Fli block: -3; PGC1a acetyl inh: 103*

How did C[C@@H]1CN([C@H](C)CO)S(=O)(=O)c2ccc(C#CC3CCCC3)cc2O[C@H]1CN(C)C(=O)Cc1ccccc1 do in these assays?
LGR2 antag: -6; rRNA inh HTS: -8; SIRT5 block: 17*!; PAX8 inh HTS: 67*!; EWS-Fli block: 29; PGC1a acetyl inh: 8

What do the screens show for `COCC(C)n1c(C)cc(C(=O)COC(=O)CCc2nc3ccccc3c(=O)[nH]2)c1C` (stereo not given)?
LGR2 antag: -15; rRNA inh HTS: -17; SIRT5 block: 20*; PAX8 inh HTS: -3; EWS-Fli block: 5; PGC1a acetyl inh: -1
